# In PubChem BioAssay (NCI):
# This is part of a sample that, as a whole, favours compounds with a hit. Of some 79,000 tested, about 15% had one in any assay. Values without a mark were called inactive. Calls of active or inactive are those of the source. Cut-off read from the data, not from the text of the source: active = growth inhibition above about 70%; inactive = the rest.
# Key:
# [1] = NCI Yeast Anticancer Drug Screen. Data for the wt1 strain (AID 149);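 note: 0% = growth of vehicle-treated wt1 cultures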; conditions: S. cerevisiae wt1 strain (SPY 50644) growth inhibition, hits give high values
# How it was run: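 Compounds are added to wt1 yeast cultures. Growth is then measured. Inhibition is expressed relative to vehicle-treated controls.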
# [2] = NCI Yeast Anticancer Drug Screen. Data for the rad50EPP+ strain (AID 151);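 note: 0% = growth of vehicle-treated control cultures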; conditions: S. cerevisiae rad50 mutant strain, hits give high values
# How it was run: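 Yeast strain carrying rad50 alteration (rad50EPP+) exposed to compounds; growth inhibition measured relative to vehicle-treated controls.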
# [3] = NCI Yeast Anticancer Drug Screen. Data for the mgt1 strain (AID 153); conditions: S. cerevisiae mgt1 mutant growth inhibition, hits give high values
# How it was run: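 Yeast mgt1 strain (DNA repair/cell-cycle alteration panel) exposed to compounds; growth inhibition measured relative to vehicle-treated controls.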
# [4] = NCI Yeast Anticancer Drug Screen. Data for the rad50 strain (AID 155);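 note: 0% = growth of vehicle-only cultures of the same strain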; conditions: S. cerevisiae rad50 strain growth inhibition, hits give high values
# How it was run: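 Inhibition values express reduced yeast growth in compound-treated cultures relative to vehicle-treated controls.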
# [5] = NCI Yeast Anticancer Drug Screen. Data for the mec2-1 strain (AID 157); conditions: S. cerevisiae mec2-1 strain, hits give high values
# How it was run: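 mec2-1 yeast strain, carrying an alteration in DNA damage repair or cell cycle control, was exposed to compounds; growth inhibition was measured relative to vehicle-treated controls.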
# [6] = NCI Yeast Anticancer Drug Screen. Data for the rad14 strain (AID 159);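 note: 0% = growth of vehicle-treated control cultures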; conditions: S. cerevisiae rad14 strain growth inhibition, hits give high values
# How it was run: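 A mutant yeast strain defective in DNA damage repair is treated with compound; inhibition of its growth is scored against untreated, vehicle-exposed cultures.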
# [7] = NCI Yeast Anticancer Drug Screen. Data for the sgs1 mgt1 strain (AID 161);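 note: 0% = growth of cultures given vehicle only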; conditions: S. cerevisiae sgs1 mgt1 strain, hits give high values
# How it was run: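 Percent growth inhibition was derived by comparing compound-exposed mutant yeast with vehicle-exposed cultures. The strain carries alterations in DNA damage repair.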
# [8] = NCI Yeast Anticancer Drug Screen. Data for the CLN2oe strain (AID 163);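 note: 0% = growth of vehicle-only control cultures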; conditions: S. cerevisiae CLN2oe strain, hits give high values
# How it was run: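 Yeast cells carrying a defined cell-cycle control alteration were exposed to test compounds. Growth inhibition was scored against vehicle-treated control cultures.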
# [9] = NCI Yeast Anticancer Drug Screen. Data for the cln2 rad14 strain (AID 165);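 note: 0% = growth equal to vehicle treated cultures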; conditions: S. cerevisiae cln2 rad14 strain, hits give high values
# How it was run: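 Yeast carrying cln2 and rad14 alterations (cell cycle control and DNA damage repair) were exposed to compounds. Growth inhibition was measured against vehicle-treated controls.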
# [10] = NCI Yeast Anticancer Drug Screen. Data for the bub3 strain (AID 167); conditions: S. cerevisiae bub3 mutant strain, hits give high values
# How it was run: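 Steps: expose the mutant yeast strain to compound; grow alongside vehicle-treated cultures; measure growth; express inhibition against the vehicle cultures.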
# [11] = NCI Yeast Anticancer Drug Screen. Data for the wt2 strain (AID 169);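 note: 0% = growth of vehicle-treated yeast cultures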; conditions: S. cerevisiae wt2 strain growth inhibition, hits give high values
# How it was run: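 Yeast cells were exposed to test compounds, and growth inhibition was measured relative to vehicle-treated controls.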
# [12] = NCI Yeast Anticancer Drug Screen. Data for the mlh1 strain (AID 171);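 note: 0% = growth of vehicle-treated control cultures of the same strain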; conditions: S. cerevisiae mlh1 strain growth inhibition, hits give high values
# How it was run: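 Yeast carrying a defined genetic alteration in DNA damage repair or cell cycle control were exposed to test compounds. Growth inhibition was measured relative to vehicle-treated controls.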
# [13] = NCI Yeast Anticancer Drug Screen. Data for the sgs1 strain (AID 173);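 note: 0% = growth of vehicle-only control cultures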; conditions: S. cerevisiae sgs1 mutant, hits give high values
# How it was run: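 Yeast mutant strains carrying defined defects in DNA damage repair or cell cycle control were exposed to test compounds. Growth inhibition was scored against vehicle-treated controls.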
# [14] = NCI Yeast Anticancer Drug Screen. Data for the mlh1 rad18 strain (AID 175); conditions: S. cerevisiae mlh1 rad18 strain growth inhibition, hits give high values
# How it was run: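 Growth inhibition of the yeast strain was measured after compound exposure and expressed relative to vehicle-treated controls. The strain carries defined defects in DNA damage repair.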
# [15] = NCI Yeast Anticancer Drug Screen. Data for the rad18 strain (AID 177); conditions: S. cerevisiae rad18 mutant growth inhibition, hits give high values
# How it was run: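 Yeast carrying a defined DNA damage repair alteration were exposed to compounds. Growth inhibition was expressed relative to vehicle-treated controls.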
# [16] = at 5.0 µM (retest, dose inferred, filed as 0.5)
# [17] = at 50.0 µM (retest, dose inferred, filed as 5.0)
smiles,measurement,setting,value
Cc1nc2ccccc2cc1C[N+]12CN3CN(CN(C3)C1)C2,growth inhibition,[1]; at 1.2 µM,0%
same,growth inhibition,[1]; at 3.7 µM,-2%
same,growth inhibition,[1]; at 11.0 µM,0%
same,growth inhibition,[1]; at 33.0 µM,3%
same,growth inhibition,[1]; at 100.0 µM,20%
same,growth inhibition,[2]; at 1.2 µM,0%
same,growth inhibition,[2]; at 3.7 µM,1%
same,growth inhibition,[2]; at 11.0 µM,1%
same,growth inhibition,[2]; at 33.0 µM,21%
same,growth inhibition,[2]; at 100.0 µM,85% (active)
same,growth inhibition,[3]; at 1.2 µM,2%
same,growth inhibition,[3]; at 3.7 µM,5%
same,growth inhibition,[3]; at 11.0 µM,4%
same,growth inhibition,[3]; at 33.0 µM,6%
same,growth inhibition,[3]; at 100.0 µM,36%
same,growth inhibition,[4]; at 1.2 µM,1%
same,growth inhibition,[4]; at 3.7 µM,9%
same,growth inhibition,[4]; [16],-7%
same,growth inhibition,[4]; at 11.0 µM,7%
same,growth inhibition,[4]; at 33.0 µM,25%
same,growth inhibition,[4]; [17],55%
same,growth inhibition,[4]; at 50.0 µM,84% (active)
same,growth inhibition,[4]; at 100.0 µM,85% (active)
same,growth inhibition,[5]; at 1.2 µM,2%
same,growth inhibition,[5]; at 3.7 µM,4%
same,growth inhibition,[5]; [16],-2%
same,growth inhibition,[5]; at 11.0 µM,5%
same,growth inhibition,[5]; at 33.0 µM,10%
same,growth inhibition,[5]; [17],28%
same,growth inhibition,[5]; at 50.0 µM,25.1%
same,growth inhibition,[5]; at 100.0 µM,32%
same,growth inhibition,[6]; at 1.2 µM,-2%
same,growth inhibition,[6]; at 3.7 µM,6%
same,growth inhibition,[6]; at 11.0 µM,3%
same,growth inhibition,[6]; at 33.0 µM,11%
same,growth inhibition,[6]; at 100.0 µM,47%
same,growth inhibition,[7]; [16],-6%
same,growth inhibition,[7]; [17],27%
same,growth inhibition,[7]; at 50.0 µM,47.2%
same,growth inhibition,[8]; at 1.2 µM,1%
same,growth inhibition,[8]; at 3.7 µM,1%
same,growth inhibition,[8]; at 11.0 µM,4%
same,growth inhibition,[8]; at 33.0 µM,6%
same,growth inhibition,[8]; at 100.0 µM,25%
same,growth inhibition,[9]; [16],-30%
same,growth inhibition,[9]; [17],4%
same,growth inhibition,[9]; at 50.0 µM,19.9%
same,growth inhibition,[10]; at 1.2 µM,4%
same,growth inhibition,[10]; at 3.7 µM,4%
same,growth inhibition,[10]; [16],6%
same,growth inhibition,[10]; at 11.0 µM,1%
same,growth inhibition,[10]; at 33.0 µM,2%
same,growth inhibition,[10]; [17],2%
same,growth inhibition,[10]; at 50.0 µM,42%
same,growth inhibition,[10]; at 100.0 µM,26%
same,growth inhibition,[11]; at 1.2 µM,1%
same,growth inhibition,[11]; at 3.7 µM,-5%
same,growth inhibition,[11]; at 11.0 µM,4%
same,growth inhibition,[11]; at 33.0 µM,11%
same,growth inhibition,[11]; at 100.0 µM,46%
same,growth inhibition,[12]; at 1.2 µM,-1%
same,growth inhibition,[12]; at 3.7 µM,1%
same,growth inhibition,[12]; at 11.0 µM,-6%
same,growth inhibition,[12]; at 33.0 µM,4%
same,growth inhibition,[12]; at 100.0 µM,46%
same,growth inhibition,[13]; at 1.2 µM,-1%
same,growth inhibition,[13]; at 3.7 µM,-2%
same,growth inhibition,[13]; at 11.0 µM,2%
same,growth inhibition,[13]; at 33.0 µM,28%
same,growth inhibition,[13]; at 100.0 µM,80% (active)
same,growth inhibition,[14]; [16],-1%
same,growth inhibition,[14]; [17],39%
same,growth inhibition,[14]; at 50.0 µM,68.2%
same,growth inhibition,[15]; at 1.2 µM,-1%
same,growth inhibition,[15]; at 3.7 µM,-2%
same,growth inhibition,[15]; at 11.0 µM,-2%
same,growth inhibition,[15]; at 33.0 µM,16%
same,growth inhibition,[15]; at 100.0 µM,83% (active)
CS(=O)(=O)OCCN(CCOS(C)(=O)=O)c1ccc(C=O)cc1,growth inhibition,[1]; at 1.2 µM,0%
same,growth inhibition,[1]; at 3.7 µM,-19%
same,growth inhibition,[1]; at 11.0 µM,10%
same,growth inhibition,[1]; at 33.0 µM,28%
same,growth inhibition,[1]; at 100.0 µM,49%
same,growth inhibition,[2]; at 1.2 µM,4%
same,growth inhibition,[2]; at 3.7 µM,6%
same,growth inhibition,[2]; at 11.0 µM,9%
same,growth inhibition,[2]; at 33.0 µM,30%
same,growth inhibition,[2]; at 100.0 µM,51%
same,growth inhibition,[3]; at 1.2 µM,5%
same,growth inhibition,[3]; at 3.7 µM,13%
same,growth inhibition,[3]; at 11.0 µM,32%
same,growth inhibition,[3]; at 33.0 µM,58%
same,growth inhibition,[3]; at 100.0 µM,78% (active)
same,growth inhibition,[4]; at 1.2 µM,16%
same,growth inhibition,[4]; at 3.7 µM,34%
same,growth inhibition,[4]; [16],33%
same,growth inhibition,[4]; at 11.0 µM,60%
same,growth inhibition,[4]; at 33.0 µM,80% (active)
same,growth inhibition,[4]; [17],84% (active)
same,growth inhibition,[4]; at 50.0 µM,79.3% (active)
same,growth inhibition,[4]; at 100.0 µM,92% (active)
same,growth inhibition,[5]; at 1.2 µM,8%
same,growth inhibition,[5]; at 3.7 µM,20%
same,growth inhibition,[5]; [16],29%
same,growth inhibition,[5]; at 11.0 µM,43%
same,growth inhibition,[5]; at 33.0 µM,75% (active)
same,growth inhibition,[5]; [17],88% (active)
same,growth inhibition,[5]; at 50.0 µM,83.6% (active)
same,growth inhibition,[5]; at 100.0 µM,90% (active)
same,growth inhibition,[6]; at 1.2 µM,22%
same,growth inhibition,[6]; at 3.7 µM,36%
same,growth inhibition,[6]; at 11.0 µM,63%
same,growth inhibition,[6]; at 33.0 µM,82% (active)
same,growth inhibition,[6]; at 100.0 µM,91% (active)
same,growth inhibition,[7]; [16],26%
same,growth inhibition,[7]; [17],80% (active)
same,growth inhibition,[7]; at 50.0 µM,79.4% (active)
same,growth inhibition,[8]; at 1.2 µM,-10%
same,growth inhibition,[8]; at 3.7 µM,-1%
same,growth inhibition,[8]; at 11.0 µM,15%
same,growth inhibition,[8]; at 33.0 µM,35%
same,growth inhibition,[8]; at 100.0 µM,65%
same,growth inhibition,[9]; [16],8%
same,growth inhibition,[9]; [17],74% (active)
same,growth inhibition,[9]; at 50.0 µM,65.2%
same,growth inhibition,[10]; at 1.2 µM,-6%
same,growth inhibition,[10]; at 3.7 µM,-3%
same,growth inhibition,[10]; [16],-8%
same,growth inhibition,[10]; at 11.0 µM,10%
same,growth inhibition,[10]; at 33.0 µM,38%
same,growth inhibition,[10]; [17],37%
same,growth inhibition,[10]; at 50.0 µM,73.2% (active)
same,growth inhibition,[10]; at 100.0 µM,72% (active)
same,growth inhibition,[11]; at 1.2 µM,-1%
same,growth inhibition,[11]; at 3.7 µM,12%
same,growth inhibition,[11]; at 11.0 µM,18%
same,growth inhibition,[11]; at 33.0 µM,43%
same,growth inhibition,[11]; at 100.0 µM,85% (active)
